Screening data (PubChem BioAssay)
CYP2C9 inh: blockers of cytochrome P450 2C9 activity – biochemical, luminescence, ADME assay, primary screen; inhibition, % at 5 µM; 96,000 compounds, 20% hits; CYP2C9 Supersomes, luciferin-H conversion; P11712;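 active means blocking of liver enzyme CYP2C9 beyond about 50% at 5 µM, limit read from the data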
Target sequence (P11712 whole entry, looked up): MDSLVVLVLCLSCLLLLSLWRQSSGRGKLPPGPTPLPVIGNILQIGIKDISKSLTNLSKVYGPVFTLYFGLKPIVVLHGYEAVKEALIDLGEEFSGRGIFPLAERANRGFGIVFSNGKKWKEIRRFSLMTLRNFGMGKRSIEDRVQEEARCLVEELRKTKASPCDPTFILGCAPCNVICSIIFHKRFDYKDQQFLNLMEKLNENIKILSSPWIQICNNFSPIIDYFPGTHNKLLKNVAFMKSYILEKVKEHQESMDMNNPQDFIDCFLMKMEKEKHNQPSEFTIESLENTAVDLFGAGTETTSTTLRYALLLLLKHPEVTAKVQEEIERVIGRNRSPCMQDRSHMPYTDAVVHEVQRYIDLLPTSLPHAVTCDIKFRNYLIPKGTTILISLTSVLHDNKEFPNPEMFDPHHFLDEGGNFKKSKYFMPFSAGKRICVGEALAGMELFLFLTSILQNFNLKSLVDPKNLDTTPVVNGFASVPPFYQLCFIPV
CYP2C19 inhib: blockers of cytochrome P450 2C19 activity – biochemical, luminescence, ADME assay, primary screen; P33261; CYP2C19 Supersomes, luciferin-H EGE luminescence, 30 min; inhibition, % at 5 µM; 96,000 compounds, 21% hits; AID 778, 2007;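 active means CYP2C19 inhibition above a set limit at 5 µM in the primary screen, cut at about 50% in these data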;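 further: plate controls were negative control wells for no effect and 2.5 mM tranylcypromine positive control for full effect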
Cav32 inh: Cav3.2 calcium influx blockers – cell-based, Fluo-4 calcium fluorescence, FDSS, MLSMR library, primary screen. Cav3.2-expressing cells; hits give low values. B-score at 10 µM. 100,000 compounds, 4% hits. AID 449739, 2010;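 active means single-dose well whose peak fluorescence ratio is a statistical outlier from its plate by either plate-standardised score or position-corrected B-score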
CYP2C9 act: human CYP2C9 activators, primary screen, biochemical, luminescence; activation factor at 5 µM; AID 1024, 2008; 96,000 compounds, 1.4% hits; Cytochrome P450 2C9 (Homo sapiens), P11712; recombinant CYP2C9, luciferin-H conversion; hits give high values; factor 1 = untreated enzyme, 0 = blocked;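 active means activation factor of 2 or more for CYP2C9 at a 5 µM dose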;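 further: 0 = sulfaphenazole-blocked wells and 1 = vehicle-only wells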
CYP2C19 act: human CYP2C19 activators, primary screen, biochemical, luminescence | Cytochrome P450 2C19 (Homo sapiens), P33261 | recombinant CYP2C19, luciferin-H EGE luminescence; hits give high values; 0 = fully inhibited enzyme, 1 = untreated enzyme | activation factor at 5 µM | 96,000 tested, under 10 active;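 active means activation factor of at least 2 at 5 µM in the primary screen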;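 further: 0 = wells with 2.5 mM tranylcypromine and 1 = vehicle-only wells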
* marks the source's active call; other numbers are inactive results; . = not tested or not shown. The list is not random: actives were taken first. Their share in the collection is about 27%.

SMILES | CYP2C9 inh | CYP2C19 inhib | Cav32 inh | CYP2C9 act | CYP2C19 act
COc1cc(C(=O)n2nc(C)cc2C)ccc1O | -19 | 16 | 1.1 | 1.2 | 0.8
C=CCSC1=C(C#N)C(c2cccc(OC)c2)CC(=O)N1 (centres undefined) | 36 | 52* | 0.44 | 0.6 | 0.5
CCOc1ccc(-c2nc(CSc3nnc(C)s3)cs2)cc1OC | 10 | 22 | 0.34 | 0.9 | 0.8
CN(C)S(=O)(=O)c1ccc(C(=O)Nc2ccccn2)cc1 | -6 | -14 | -0.97 | 1.1 | 1.1
COc1ccc(CC(=O)Nc2cccc(-c3nnc(-c4ccc(C)cc4)o3)c2)cc1OC | . | . | -0.7 | . | .
COc1ccc(OC)c(-c2cc(C(=O)N3CCN(c4ncccn4)CC3)c3ccccc3n2)c1 | 89* | 65* | -0.34 | 0.1 | 0.3
COc1cccc(C2C(C(N)=O)=C(C)Nc3nc(-c4ccccc4Cl)nn32)c1 (centres undefined) | 34 | 60* | 0.39 | 0.7 | 0.4
CC1=CCC(COC(=O)Nc2ccccc2)CC1 (centres undefined) | 8 | 46 | -2.2 | 0.9 | 0.5
O=S(=O)(Nc1ccc(S(=O)(=O)Nc2ccccc2)cc1)c1ccccc1 | 89* | 28 | -0.68 | 0.1 | 0.7
Cc1cc(OCC(=O)N2CCc3ccccc3C2)c2c(-c3ccccc3)cc(=O)oc2c1 | 97* | 86* | -3.1 | 0 | 0.1
O=C1N=C(N2CCOCC2)S/C1=C/c1cccs1 | -7 | 9 | -0.68 | 1.1 | 0.9
Cc1nnc(SCC(=O)NCc2ccccc2)[nH]c1=O | 22 | 11 | 0.9 | 0.8 | 0.9
COC(=O)CSc1nc(SCc2ccc(C)cc2)nc2c1CCCC2 | 97* | 95* | 0.14 | 0 | 0
Cc1ccccc1S(=O)(=O)Nc1nc2ccccc2nc1N1CCOCC1 | 70* | 4 | 0.12 | 0.3 | 1
O=C(Nc1nnc(C2CCCO2)s1)c1ccc(Br)cc1 (centres undefined) | 6 | -8 | 0.9 | 0.9 | 1.1
CC(C)Cc1nnc(NS(=O)(=O)c2ccc(Cl)cc2)s1 | 70* | 9 | -1.3 | 0.3 | 0.9
COC(=O)c1ccc(CSc2nc3ccccc3[nH]2)o1 | 36 | 81* | -0.12 | 0.6 | 0.2
COc1cc(Cl)c(C)cc1NC(=O)CSc1nnc(-c2ccccn2)n1Cc1ccco1 | 50* | 16 | -7.3* | 0.5 | 0.8
Cc1nonc1NC(=O)c1ccc(Cl)c(S(=O)(=O)N2CCCCC2)c1 | -18 | 68* | 0.11 | 1.2 | 0.3
O=C(NC1CC1)C1=C[C@@H](c2coc3ccccc3c2=O)C[C@@H](OCCCCO)O1 | . | . | 1.5 | . | .
COc1ccccc1OCc1nnc(SCC(=O)NCc2ccco2)n1Cc1ccco1 | 58* | 62* | -0.013 | 0.4 | 0.4
COc1ccccc1N1CCN(C(=O)Cn2c(=O)[nH]c3ccsc3c2=O)CC1 | 12 | 14 | 1.2 | 0.9 | 0.9
CCCc1[nH]nc2c1C(c1ccc(OCCN3CCOCC3)c(OC)c1)C(C#N)=C(N)O2 (centres undefined) | 44 | 12 | -0.78 | 0.6 | 0.9
CC(Oc1ccc(Cl)cc1)c1ccnn1S(=O)(=O)c1ccccc1 (centres undefined) | 38 | 82* | -6.1* | 0.6 | 0.2
Nc1cc(-c2ccc(Br)cc2)nn1S(=O)(=O)c1ccccc1 | 35 | 8 | -0.032 | 0.7 | 0.9
SMILES | CYP2C9 inh | CYP2C19 inhib | Cav32 inh | CYP2C9 act | CYP2C19 act
Cn1c(SCc2nc3ccccc3[nH]2)nnc1-c1cccs1 | 20 | 78* | 0.48 | 0.8 | 0.2
CCCCn1c(=N)n(CC(O)COc2ccc(C)cc2)c2ccccc21 (centres undefined) | 4 | 52* | -1.2 | 1 | 0.5
c1ccc2c(c1)C(=Nn1cnnc1)c1ccccc1-2 | 23 | 44 | -0.013 | 0.8 | 0.6
Cc1[nH]c(=O)[nH]c(=O)c1CSc1nnc(CCCCCNC(=O)OC(C)(C)C)o1 | -5 | 2 | 0.29 | 1 | 1
O=C(CCS(=O)(=O)c1ccc(Br)cc1)N1CCN(c2ccccc2Cl)CC1 | -2 | 71* | -5.7* | 1 | 0.3
COc1ccccc1N1CCN(CC(=O)c2c(C)n(C)c3ccccc23)CC1 | -64 | 54* | 0.16 | 1.6 | 0.5
COc1c(C)cc(Br)cc1C(=O)Nc1cccc(NC(=O)c2ccco2)c1 | 83* | 97* | -2.5 | 0.2 | 0
CS(=O)(=O)N(CC(=O)N1CCCCCC1)Cc1ccc(Cl)cc1 | 36 | 93* | 0.12 | 0.6 | 0.1
Cc1cccc(N(CC(=O)NCc2ccco2)C(=O)CCC(=O)Nc2ccccn2)c1 | 23 | 58* | -0.73 | 0.8 | 0.4
O=C(C(c1ccccc1)c1ccccc1)N1CCN(Cc2ccco2)CC1 | . | . | 0.031 | . | .
COc1nc(-c2ccc(C)cc2)ccc1-c1noc(-c2cccnc2)n1 | 42 | 27 | . | 0.6 | 0.7
CCN(C(=O)c1coc(=O)c2ccccc12)c1cc(OC)ccc1OC | 64* | 38 | 1.8 | 0.4 | 0.6
CC1=NN(C(=O)c2ccc(Cn3nc(C)cc3C)o2)C(O)(C(F)(F)F)C1 (centres undefined) | -3 | 21 | 0.45 | 1 | 0.8
Cc1cccc(NS(=O)(=O)c2ccc3c(c2)OCCO3)c1 | 18 | 100* | -0.73 | 0.8 | 0
CCOC(=O)CN1C=C(c2ccc3ccccc3n2)C(C[N+](=O)[O-])c2ccccc21 (centres undefined) | 92* | 72* | -4.9* | 0.1 | 0.3
CCn1c(=O)cc(SCC(=O)NCCCN2CCN(c3ccccc3F)CC2)c2ccccc21 | -39 | -2 | -3.4* | 1.4 | 1
C=CCN1C(=O)C(O)(CC(=O)c2ccc(OC)cc2OC)c2cc(Br)ccc21 (centres undefined) | 82* | 63* | -2.8 | 0.2 | 0.4
CC(=O)Nc1ccccc1Sc1ccccc1 | 20 | 79* | 0.034 | 0.8 | 0.2
Cc1ccc(S(=O)(=O)N2CCC(=O)N(CCOC(=O)Nc3ccc(C)c(C)c3)CC2)cc1 | . | . | -0.87 | . | .
O=S(=O)(c1ccc2ccccc2c1)N1CCC(c2nc(-c3ccncc3)no2)CC1 | . | . | -0.17 | . | .
C=COCCNC(=O)Nc1ccc(Cl)c(Cl)c1 | . | . | -2.1 | . | .
Cc1ccc(S(=O)(=O)/C(C#N)=C/c2c[nH]c3ccccc23)cc1 | -106 | -13 | 0.26 | 2.1* | 1.1
CCOc1ccccc1NC(=O)C1CCN(S(=O)(=O)c2cccc3cccnc23)CC1 | -58 | 93* | . | 1.6 | 0.1
CCOC(=O)c1nnc(-c2ccccc2)nc1Sc1ccccc1Cl | 54* | 20 | 0.7 | 0.5 | 0.8
